Assay outcomes as filed in PubChem BioAssay.
TCR act – activates T cell receptor signaling | primary human leukocytes, anti-CD3, IL-2 HTRF, 48 h | Potency, µM (doses to about 9.22 µM), without a hit: top-dose activation of IL-2 secretion, usual class: activators | 330,000 tested, under 10 active | AID 504894; further: % of control where 0% means no effect
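IL-2 produced over 48 hr by a-CD3 bead-stimulated primary human leukocytes exposed to compounds was detected with a homogeneous time-resolved FRET immunoassay, 665nm acceptor signal after 320nm excitation.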
Mito fusion yeast – blocks mitochondrial division or promotes mitochondrial fusion; S. cerevisiae fusion-defective mutant growth rescue, CellTiterGlo 48 h; 320,000 compounds, 0.23% hits; AID 485298; Potency, µM (series often up to 46.1 µM), inactives show top-dose growth rescue (activation), actives largely listed as activators; further: potency means the concentration at half of the fitted maximal effect; % of control where 0% means no effect; nearly all actives have a fitted effect of over 45% in size
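Luminescent cell viability in 1536-well qHTS format served as the measure of rescued growth in ts fusion-mutant S. cerevisiae cultured on non-fermentable YPEG for 48 hours at 37C.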
A-T KAP1 phos – potential ataxia-telangiectasia treatments restoring KAP-1 phosphorylation; Potency, µM (doses to about 57.5 µM), without a hit: at the top dose activation, hits mostly activators; 320,000 compounds, 0.19% hits; AID 485349; F2112 A-T fibroblasts, KAP-1 phosphorylation AlphaLISA; neocarzinostatin DNA damage 30 min before lysis; further: potency means the concentration at half of the fitted maximal effect; % of control where 0% means no effect; nearly all actives have a fitted effect of over 45% in size
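hTERT-immortalized A-T patient fibroblasts (F2112), 500 cells/well in OPTI-MEM, 1% FBS, got compounds for 60 min, then NCS for 30 min at 37C. Lysates were then assayed for phospho-KAP-1 by AlphaLISA (anti-pKAP1 donor, anti-KAP1 acceptor beads), 6 hr at 25C.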
MBNL1-CUG inh – MBNL1-poly(CUG) RNA binding inhibition. Q9NR56. TR-FRET MBNL1-His/biotin-(CUG)12 binding, 665/545 ratio. Potency, µM (titrated, usually from 57.5 µM), inactives show at the top dose activity change, negative = inhibition, usual class: inhibitors. 280,000 compounds, 0.036% hits. AID 2675; active means well fitted inhibition curve with a large enough effect in the signal ratio, with a control signal flat, not every such curve was filed as active; inconclusive means small, poorly fitted or top-dose-only effect, or effect the other way, or a change in a side signal; inactive means no such curve, though single readings can be large or run the other way; the % refers to the signal ratio; further: potency means the concentration at half of the fitted maximal effect; on the % scale 0 is the no-effect control and ±100 the full control effect
Target sequence (Q9NR56 whole entry, looked up): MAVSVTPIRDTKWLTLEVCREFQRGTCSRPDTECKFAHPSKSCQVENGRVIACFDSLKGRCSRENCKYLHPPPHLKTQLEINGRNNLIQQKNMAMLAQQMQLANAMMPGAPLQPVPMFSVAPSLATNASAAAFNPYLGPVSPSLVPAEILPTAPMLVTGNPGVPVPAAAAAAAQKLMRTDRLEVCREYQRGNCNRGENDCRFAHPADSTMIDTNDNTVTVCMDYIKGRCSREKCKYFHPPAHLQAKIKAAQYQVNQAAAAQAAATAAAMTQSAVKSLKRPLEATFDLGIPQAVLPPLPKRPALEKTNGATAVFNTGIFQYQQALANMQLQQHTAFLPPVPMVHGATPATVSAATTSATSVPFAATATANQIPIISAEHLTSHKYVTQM
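His-tagged MBNL1 binding to biotinylated (CUG)12 RNA was measured by TR-FRET using terbium anti-His antibody (0.055 ng/ul final) and streptavidin-XL665 (5 nM final). Compounds were titrated 92 nM to 58 uM; 60 min at room temperature.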
Glioma ERSR ind – inducers of ER stress response in human glioma cells | AID 602332 | Potency, µM, without a hit: at the highest dose activation, hits mostly activators | U87-MG GRP78 promoter luciferase reporter, 16 h | 420,000 compounds, 0.02% hits; further: potency means the concentration at half of the fitted maximal effect; series mostly up to about 76 µM; % of control where 0% means no effect; nearly all actives have a fitted effect of over 35% in size
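Stably transfected U87-MG human glioma cells carrying a GRP78-based luminescent sensor were seeded at 1000 cells/well, pin-dosed with compounds and incubated 16 h. Luciferase reagent was then added, and end-point luminescence was read after 10 min at room temperature.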
ClpP mod – qHTS Assay for Activators of ClpP; 340,000 compounds, 1.9% hits; Potency, µM (highest dose often 57.5 µM), inactives show at the top dose activity change, negative = active; ATP-dependent Clp protease proteolytic subunit (Bacillus subtilis (strain 168)), P80244; purified B. subtilis ClpP, FRET peptide cleavage, 20 min; AID 651965, 2013; active means well fitted falling curve with a large enough effect; inconclusive means small, poorly fitted or top-dose-only effect; inactive means no such curve, though single readings can be large or run the other way; further: potency means the concentration at half of the fitted maximal effect; the source files actives as falling curves though it sought activators and does not explain the sign; nearly all actives have a fitted effect of over 65% in size
Target sequence (P80244 whole entry, looked up): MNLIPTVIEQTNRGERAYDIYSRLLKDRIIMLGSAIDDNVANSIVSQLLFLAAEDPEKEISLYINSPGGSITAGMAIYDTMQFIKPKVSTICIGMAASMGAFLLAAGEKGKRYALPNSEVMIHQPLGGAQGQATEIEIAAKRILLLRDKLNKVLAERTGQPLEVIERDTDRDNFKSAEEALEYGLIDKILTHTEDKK
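ClpP 10 microg/mL final, pH 8 Tris/KCl buffer with BSA, glycerol, Tween-20; compound pinned in; FRET-FV substrate; RT 20 min; Ex320/Em430; ΔFRET vs ADEP 5.8 microM, DMSO, no enzyme.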
Active calls of the source: *; ? = inconclusive; nt = no result given; ! = not confirmed by another sample; [ ] = remark or other dose. Only some compounds are listed: those with a hit (about 1.8% of all), similar ones and a draw of the others. Unless noted, the call rests on the fitted dose curve; in most records, active means well fitted curve in the direction sought with a large enough effect; inconclusive means small, poorly fitted or top-dose-only effect, or another doubt; inactive means no such curve, though single readings can be large; an effect the other way counts as inactive or inconclusive.

SMILES	TCR act	Mito fusion yeast	A-T KAP1 phos	MBNL1-CUG inh	Glioma ERSR ind	ClpP mod
O=C(Cc1c(O)c2ccccc2[nH]c1=O)NCc1ccccc1F	-1%	?	9%	-15%	-3%	28µM*
COc1ccc2nc(/N=C(\N)NC(=O)C(C)(C)C)nc(C)c2c1	-4%	2%	-4%	-4%	1%	32µM*
CCOc1ccccc1NC(=O)COn1nnc2ccc(Cl)cc21	5%	11µM*	nt	-1%	-6%	1%
CCc1ccc(NC(=O)C(=O)NCC2CCCO2)cc1 (configuration not stated)	6%	4%	3%	0%	-6%	-3%
Cc1cn2cc(CNC(=O)CN3Cc4ccccc4OC(c4ccccc4F)C3)nc2s1 (configuration not stated)	nt	nt	nt	nt	1%	nt
O=C(CN1C(=O)c2cccc3cccc1c23)NCc1ccc2c(c1)OCO2	nt	2%	1%	?	-3%	-5%
COc1ccc(-c2nc(C#N)c(NCc3cccnc3)o2)cc1OC	-3%	-2%	5%	7%	-2%	28µM*
CC(C)CCn1c(NCCc2ccccc2)nc2c1c(=O)n(C)c(=O)n2C	2%	18µM*	3%	-4%	-3%	0%
COc1cccc(Cc2nc3cccnc3n2C2CCN(C(=O)c3n[nH]c4c3CCCC4)CC2)c1	nt	nt	nt	nt	-2%	nt
Cc1ccc(C2CC(=O)Nc3c2ccc2ccccc32)cc1[N+](=O)[O-] (configuration not stated)	1%[46.1 µM]	22µM*	2%	19%	-3%	?
O=c1[nH]ncc(N2CCCC2)c1Cl	-3%	?	3%	6%	1%	nt
COc1ccc(OC)c(C2OCCC=CC2C)c1 (configuration not stated)	nt	nt	nt	nt	-4%	nt
Cc1nn2c(nc(N3CCOCC3)c3ccccc32)c1C=C(C#N)C#N	4%[46.1 µM]	-1%	2%	-4%	-3%	-2%
COc1cccc(-c2nnc(-c3ccco3)o2)c1	4%[46.1 µM]	11%	0%	7%[11.5 µM]	-9%	-1%
COc1ccc2c(c1OC)C(=O)OC2Nc1nc(-c2ccc(-c3ccccc3)cc2)cs1 (configuration not stated)	-2%[46.1 µM]	1%	0%	36%	-1%	16µM*
O=C(Nc1ccccc1)c1sc2cc(C(F)(F)F)cnc2c1-c1cccs1	5%	-2%	0%	?	2%	32µM*
Cc1cccn2c(=O)c(/C=C(\C#N)C(=O)NC3CCS(=O)(=O)C3)c(N3CCC(C)CC3)nc12 (configuration not stated)	-1%[46.1 µM]	-1%	-3%	nt	-1%	?
COc1ccccc1NS(=O)(=O)c1cc(NC(=O)c2ccc(NC(C)=O)cc2)ccc1N1CCOCC1	-2%	nt	nt	nt	1%	-1%
CS/C(=N\S(=O)(=O)c1cccs1)Nc1ccc(F)c(Cl)c1	-4%[46.1 µM]	6%	13%	?	-6%	20µM*
COc1ccc2cc3cc(C(=O)N4CCN(Cc5ccc6c(c5)OCO6)CC4)oc3nc2c1	-1%	13%	0%	?	1%	32µM*
CCOC(=O)c1[nH]c2ccc(OCC)cc2c1NC(=O)CN1CCN(c2ccccc2)CC1	-6%	1%	-1%	13%	7%	?
Clc1ccccc1-c1nn2c(-c3cc(-c4ccccc4)n[nH]3)nnc2s1	nt	nt	nt	nt	-3%	-24%
Cc1ccc2cc3cc(C(=O)NCc4ccco4)oc3nc2c1	-1%	1%	3%	?	0%	14µM*
Cc1nc(-c2ccccc2)sc1-c1n[nH]c(=S)n1C	6%	3%	-11%	14%	0%	17%
COc1cccc(CNC(=O)CCC(=O)N2CC(C)Oc3ccccc32)c1OC (configuration not stated)	-2%	1%	9%	9%	-2%	0%
SMILES	TCR act	Mito fusion yeast	A-T KAP1 phos	MBNL1-CUG inh	Glioma ERSR ind	ClpP mod
Cc1ccc(S(=O)(=O)Nc2ccccc2C(=O)Nc2nc(-c3ccc(F)cc3)cs2)cc1	4%[46.1 µM]	-31%	?	-4%	-4%	16µM*
Nc1ccccc1C(=O)NCc1ccccc1	1%	-3%	nt	3%	-2%	28µM*
COc1ccc(-c2csc3ncnc(Nc4ccc(OC)cc4OC)c23)cc1	nt	nt	nt	nt	-3%	40µM*
CS/C(=N\S(=O)(=O)c1cccs1)Nc1cccc(Cl)c1C	-5%[46.1 µM]	?	1%	-9%	-11%	1%
Cc1ccc(C(C)C)c(OCC(=O)N/N=C/c2ccc(S(=O)(=O)O)o2)c1	-7%	2%	14µM*	20%	-4%	2%
O=C(NCc1cccc(Cl)c1)c1ccc(-c2ccc(F)c(F)c2)c2ccoc12	nt	nt	nt	nt	-3%	16µM*
COc1ccc(-c2cc(C(F)(F)F)nc(N3CCCCC3)n2)cc1OC	0%	-2%	35µM*	8%	13%	35µM*
CCC(=O)N1CCN(c2nc(-c3ccccc3)c3c(c2C#N)CCCC3)CC1	0%	9%	nt	8%	-2%	32µM*
Cc1ccc(CNC(=O)C2CC(=O)N(CCC(C)C)C2)cc1 (configuration not stated)	2%	-1%	-4%	-8%	-2%	1%
CCn1cc(C(=O)Nc2ccc(OC)c(S(=O)(=O)N3CCCCC3)c2)c(=O)c2ccc(C)nc21	-1%[46.1 µM]	-2%	1%	nt	-1%	32µM*
CN1CCN(C2Cc3ccccc3Sc3ccc(Cl)cc32)CC1 (configuration not stated)	9%	-89%	2%	nt	-4%	-1%
CC#C[C@]1(O)CC[C@H]2[C@@H]3CCC4=CC(=O)CCC4=C3[C@@H](c3ccc(N(C)C)cc3)C[C@@]21C	0%	9.2µM*!	-20%	19%	-1%	1%
O=C(CNC(=O)c1ccc(Br)o1)NNC(=O)c1ccc(Cl)cc1	4%	1%	5%	nt	-5%	22µM*
CCCCCCCCN1[C@@H](CC(=O)OC)c2ccc(/C=C/C(=O)OC)cc2S1(=O)=O	nt	nt	nt	nt	-4%	-8%
Cc1cc(Oc2ccc(C(C)(C)C)cc2)nc(N2CCOCC2)n1	6%	4%	nt	-17%	1%	-14%
Cn1c(-c2ccncc2)nc2cc(C(=O)N[C@H]3CCCCNC3=O)cc(NC(=O)C3CCC3)c21	nt	nt	nt	nt	-3%	nt
CCOC(=O)c1c(C)nc2c(c(SC)nn2-c2ccccc2)c1N	-5%	1%	-2%	-2%	-3%	25µM*
OC[C@H]1O[C@H](OC/C=C/c2ccccc2)[C@H](O)[C@@H](O)[C@@H]1O	nt	nt	nt	nt	-4%	nt
CSc1ccc(Cl)c(C(=O)OCC(=O)Nc2ccccc2OC(F)F)c1	1%[46.1 µM]	7%	3%	10%	-5%	28µM*
CCCCCc1nc2c(C#N)c(-c3ccc(Cl)cc3)ccn2n1	-1%	9%	-5%	11%	-4%	28µM*
O[C@@H]1COC2[C@@H](O)CO[C@@H]21 (some centres not stated)	nt	nt	nt	nt	3%	nt
